PubChem BioAssay (NCATS)
Records with an inconclusive call do not appear. Where a call stands in place of a potency, no number is given. Some compounds were tested as several samples or in several runs, with calls that do not always agree. Active and inactive are the calls of the source. Unless noted, the call rests on the fitted dose curve; in most records, active means well fitted curve in the direction sought with a large enough effect; inconclusive means small, poorly fitted or top-dose-only effect, or another doubt; inactive means no such curve, though single readings can be large; an effect the other way counts as inactive or inconclusive.

What was measured:
[1] = molecular target: ATP-dependent 6-phosphofructokinase (Trypanosoma brucei brucei) (UniProt O15648); assay: qHTS Validation Assay to Find Inhibitors of T. brucei phosphofructokinase (AID 485368)
Method in brief: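 Inhibition derived from concentration-response curves of luminescence, ranked by r2, response size and curve class; the underlying reaction used 1.25 nM PFK, 0.1 mM ATP and 0.5 mM F6P, 45 min, room temperature.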

[2] = Quantitative high throughput screen for delayed death inhibitors of the malarial parasite plastid, 96 hour incubation (AID 488745); further: nearly all actives have a fitted effect of over 70% in size; further: potency means the concentration at half of the fitted maximal effect
Method in brief: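 Two-generation (96 h) exposure of luciferase-reporter P. falciparum in erythrocytes, 2% hematocrit, 0.1% parasitemia final, 37 C, 5% CO2, RPMI 1640 with 0.5% Albumax. Growth inhibition scored by reduced luminescence.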

[3] = molecular target: Thioredoxin reductase 1, cytoplasmic (Rattus norvegicus) (UniProt O89049); assay: qHTS Assay for Substrates of Mammalian Selenoprotein Thioredoxin Reductase 1 (TrxR1) (AID 488772);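 further: series mostly up to about 57 µM; a drop in NADPH fluorescence below the no-compound background marks a TrxR1 substrate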
Method in brief: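 In this dual-purpose format, potential substrates are identified from the first fluorescence read after selenite addition, not from the 8-minute delta. Rat enzyme is preincubated with NADPH and then with compound at ~22 deg C.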

[4] = molecular target: Thioredoxin reductase 1, cytoplasmic (Rattus norvegicus) (UniProt O89049); assay: qHTS Assay for Inhibitors of Mammalian Selenoprotein Thioredoxin Reductase 1 (TrxR1) (AID 488773); details: Potency: inhibition;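 further: drop in NADPH fluorescence over an 8 min run after selenite addition; series mostly up to about 57 µM; nearly all actives have a fitted effect of over 40% in size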
Method in brief: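 Inhibition is scored from the loss of NADPH fluorescence between first and last reads of an 8-min kinetic run. Selenite (400 uM) was the substrate, added after 15 min compound preincubation at room temperature.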

[5] = molecular target: Flap endonuclease 1 (Homo sapiens) (UniProt P39748); assay: qHTS Validation Assay for the Inhibitors of Human Flap endonuclease 1 (FEN1) (AID 488816)
Method in brief: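 qHTS format: compounds and 10 nM FEN1 incubated 15 min at room temperature before adding 50 nM substrate. Cleavage followed by reads at 0 and 15 min; normalized data fitted to a four-parameter Hill curve.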

[6] = molecular target: M-phase phosphoprotein 8 (Homo sapiens) (UniProt Q99549); assay: qHTS Validation Assay for Inhibitors for MPP8 Chromodomain Interactions with Methylated Histone Tails (AID 488949); further: nearly all actives have a fitted effect of over 55% in size; further: potency means the concentration at half of the fitted maximal effect
Method in brief: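 Disruption of the preformed MPP8–trimethyl-H3K9 peptide complex (both 50 nM, 30 min, RT) is measured after 30 min compound exposure, using AlphaScreen proximity beads; aurintricarboxylic acid titration serves as plate control.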

[7] = molecular target: Chromobox protein homolog 1 (Homo sapiens) (UniProt P83916); assay: qHTS Validation Assay for Inhibitors of HP1-beta Chromodomain Interactions with Methylated Histone Tails (AID 488953); further: nearly all actives have a fitted effect of over 50% in size; further: potency means the concentration at half of the fitted maximal effect
Method in brief: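 Compounds pinned into a preassembled complex of HP1-beta and trimethyl-K9 histone H3(1-18) biotin peptide (50 nM each; PBS pH 7.4, 0.01% Tween-20). After 30 min, bead-based AlphaScreen detection followed.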

[8] = molecular target: Methanococcus maripaludis chaperonin (MmCpn) (UniProt Q6LX38); assay: High-Throughput Screening for Modulators of Cytosolic Chaperonin Activity: MmCpn Primary Screen (AID 488978);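 further: 50 nM MmCpn enzyme hydrolysing 30 µM ATP at 37 °C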
Method in brief: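 Measures ATPase turnover of the M. maripaludis chaperonin (50 nM final) against 30 uM ATP over 10 min at 37C, with compound added 5 min beforehand at room temperature. ADP is quantified by HTRF immunodetection.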

[9] = molecular target: Transient receptor potential cation channel subfamily V member 1 (Homo sapiens) (UniProt Q8NER1); assay: HTS Assay for Compounds that Act as Enhancers of the Vanilloid Receptor 1 (AID 488979)
Method in brief: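 Calcium influx kinetics via Fluo-8 (480/520 nm) in TRPV1-expressing cells, 2000/well cultured overnight at 35.5C. Compound-alone read 3 min (agonist phase), followed by EC20 capsaicin challenge for 2 min (enhancer phase).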

[10] = molecular target: Thyrotropin receptor (Homo sapiens) (UniProt P16473); assay: qHTS Assay for Antagonists of the Thyroid Stimulating Hormone Receptor (AID 488980); further: series mostly up to about 58 µM
Method in brief: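 Cells expressing human TSHR (HEK293) are dispensed in HBSS/HEPES containing 70 uM RO 20-1724, compound is added, then TSH at EC80 (4 nM final). Antibody in lysis buffer follows, 30 minutes at room temperature before HTRF detection.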

[11] = molecular target: D(1A) dopamine receptor (Homo sapiens) (UniProt P21728); assay: HTS Assay for Allosteric Agonists of the Human D1 Dopamine Receptor: Primary Screen for Agonists (AID 488981)
Method in brief: (§1)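 Calcium flux in an inducible, force-coupled HEK293 Trex D1 line (overnight at 30 C): agonist mode is the 180 s kinetic read after compound; potentiator mode is the following 180 s read after dopamine at EC20.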

[12] = molecular target: D(1A) dopamine receptor (Homo sapiens) (UniProt P21728); assay: HTS Assay for Allosteric Agonists of the Human D1 Dopamine Receptor: Primary Screen for Potentiators (AID 488982); further: potency means the concentration at half of the fitted maximal effect
Method in brief: as §1

[13] = molecular target: D(1A) dopamine receptor (Homo sapiens) (UniProt P21728); assay: HTS Assay for Allosteric Agonists of the Human D1 Dopamine Receptor: Primary Screen for Antagonists (AID 488983);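 further: calcium flux response to an EC80 dopamine challenge measured with no-wash dye; nearly all actives have a fitted effect of over 65% in size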
Method in brief: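 In this primary screen, compounds are applied to calcium-dye-loaded HEK293 T-REx cells with force-coupled D1 expression induced overnight at 30 C. An EC80 of dopamine follows the 180 s compound phase, and calcium is monitored for a further 180 s.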

[14] = Validation screen for small molecules that induce genotoxicity in human embryonic kidney (HEK293T) cells expressing luciferase-tagged ELG1 (AID 493106)
Method in brief: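 In this validation screen, increased ELG1-luciferase signal flags compounds causing genetic stress. HEK293T reporter cells are treated 16 hr (37 °C, 5% CO2), developed with ONE-Glo for 30 min at room temperature, and imaged on a CCD-based reader.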

[15] = molecular target: Thyrotropin-releasing hormone receptor (Homo sapiens) (UniProt P34981); assay: qHTS for Small Molecule Agonists and Allosteric Enhancers of Human TRH Receptor: Validation Screen for Agonists (AID 493127;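 active means calcium activation more than 3 SD above the typical response in the agonist read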;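 further: intracellular calcium rise by fluo-8 fluorescence before TRH EC20 addition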); details: TRH receptor agonist cell assay; at 2 µM; stronger effect = higher value
Method in brief: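 Kinetic fluorescence assay of agonist-induced calcium release: overnight-plated TRHR cells, room-temperature fluo-8 loading, baseline then compound addition with per-second reads.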

[16] = molecular target: ATPase family AAA domain-containing protein 5 (Homo sapiens) (UniProt Q96QE3); assay: Validation screen for small molecules that inhibit ELG1-dependent DNA repair in human embryonic kidney (HEK293T) cells expressing luciferase-tagged ELG1 (AID 493107);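 further: cells co-treated with the DNA-damaging agent 5-fluorouridine alongside compound; series mostly up to about 46 µM; inhibitors lower the ELG1-luciferase luminescence signal; nearly all actives have a fitted effect of over 70% in size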
Method in brief: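 Compounds reducing 5-fluorouridine-driven ELG1-luciferase signal in HEK293T cells were scored; exposure lasted 16 hr at 37 °C with luminescence detected via ONE-Glo.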

[17] = Quantitative high throughput screen for delayed death inhibitors of the malarial parasite plastid, 48 hour incubation (AID 488752); further: nearly all actives have a fitted effect of over 65% in size; further: potency means the concentration at half of the fitted maximal effect
Method in brief: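 Cultures: infected erythrocytes at final 2% hematocrit and 0.1% parasitemia in Albumax-supplemented RPMI. Parasites express integrated firefly luciferase. Incubation with compound lasts 48 h before luminescent detection of remaining reporter activity.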

[18] = molecular target: Tyrosyl-DNA phosphodiesterase 1 (Homo sapiens) (UniProt Q9NUW8); assay: Confirmation Assay for Inhibitors of Tyrosyl-DNA Phosphodiesterase (TDP1) (AID 489007); details: recombinant human TDP1 enzymatic activity, dose-response; further: potency means the concentration at half of the fitted maximal effect; nearly all actives have a fitted effect of over 40% in size
Method in brief: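 Loss of AlphaScreen signal reports Tdp1 cleavage of a dual-labelled DNA substrate. Conditions: 1 nM E. coli-derived enzyme, 15 nM substrate, 15 min compound preincubation, 5 min reaction, 10 min bead incubation, all at room temperature.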

Sequence of Thyrotropin-releasing hormone receptor (Homo sapiens) (P34981 whole entry, looked up): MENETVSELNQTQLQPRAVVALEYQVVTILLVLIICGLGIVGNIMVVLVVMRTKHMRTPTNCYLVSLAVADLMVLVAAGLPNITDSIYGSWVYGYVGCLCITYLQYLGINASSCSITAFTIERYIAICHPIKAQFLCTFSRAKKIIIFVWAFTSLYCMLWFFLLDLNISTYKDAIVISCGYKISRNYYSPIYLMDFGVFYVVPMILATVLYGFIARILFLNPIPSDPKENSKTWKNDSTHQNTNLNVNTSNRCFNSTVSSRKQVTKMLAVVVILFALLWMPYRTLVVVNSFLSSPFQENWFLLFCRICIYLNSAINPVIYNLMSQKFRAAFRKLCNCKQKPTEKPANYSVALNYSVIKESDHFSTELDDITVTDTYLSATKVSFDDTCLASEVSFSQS
Sequence of Thyrotropin receptor (Homo sapiens) (P16473 whole entry, looked up): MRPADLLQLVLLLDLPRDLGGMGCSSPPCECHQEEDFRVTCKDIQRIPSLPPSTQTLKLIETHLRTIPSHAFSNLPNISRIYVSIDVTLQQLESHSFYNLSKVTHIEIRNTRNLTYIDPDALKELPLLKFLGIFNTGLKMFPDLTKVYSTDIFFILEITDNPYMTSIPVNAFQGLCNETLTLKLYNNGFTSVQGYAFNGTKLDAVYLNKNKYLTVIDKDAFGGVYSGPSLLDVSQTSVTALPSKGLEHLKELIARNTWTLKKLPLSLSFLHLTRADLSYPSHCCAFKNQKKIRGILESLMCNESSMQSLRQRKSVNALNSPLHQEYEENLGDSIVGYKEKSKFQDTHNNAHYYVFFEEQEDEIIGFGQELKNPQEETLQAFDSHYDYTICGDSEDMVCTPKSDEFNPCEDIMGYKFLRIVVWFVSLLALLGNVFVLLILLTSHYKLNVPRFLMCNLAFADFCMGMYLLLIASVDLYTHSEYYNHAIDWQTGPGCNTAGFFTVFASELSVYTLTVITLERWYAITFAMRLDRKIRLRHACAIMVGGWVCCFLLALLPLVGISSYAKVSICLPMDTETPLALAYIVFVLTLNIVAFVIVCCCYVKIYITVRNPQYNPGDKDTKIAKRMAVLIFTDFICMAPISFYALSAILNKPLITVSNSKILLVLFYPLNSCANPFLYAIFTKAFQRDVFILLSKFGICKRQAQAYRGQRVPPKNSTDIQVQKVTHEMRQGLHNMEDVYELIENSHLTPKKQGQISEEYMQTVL
Sequence of ATPase family AAA domain-containing protein 5 (Homo sapiens) (Q96QE3 whole entry, looked up, the tested form may be a part): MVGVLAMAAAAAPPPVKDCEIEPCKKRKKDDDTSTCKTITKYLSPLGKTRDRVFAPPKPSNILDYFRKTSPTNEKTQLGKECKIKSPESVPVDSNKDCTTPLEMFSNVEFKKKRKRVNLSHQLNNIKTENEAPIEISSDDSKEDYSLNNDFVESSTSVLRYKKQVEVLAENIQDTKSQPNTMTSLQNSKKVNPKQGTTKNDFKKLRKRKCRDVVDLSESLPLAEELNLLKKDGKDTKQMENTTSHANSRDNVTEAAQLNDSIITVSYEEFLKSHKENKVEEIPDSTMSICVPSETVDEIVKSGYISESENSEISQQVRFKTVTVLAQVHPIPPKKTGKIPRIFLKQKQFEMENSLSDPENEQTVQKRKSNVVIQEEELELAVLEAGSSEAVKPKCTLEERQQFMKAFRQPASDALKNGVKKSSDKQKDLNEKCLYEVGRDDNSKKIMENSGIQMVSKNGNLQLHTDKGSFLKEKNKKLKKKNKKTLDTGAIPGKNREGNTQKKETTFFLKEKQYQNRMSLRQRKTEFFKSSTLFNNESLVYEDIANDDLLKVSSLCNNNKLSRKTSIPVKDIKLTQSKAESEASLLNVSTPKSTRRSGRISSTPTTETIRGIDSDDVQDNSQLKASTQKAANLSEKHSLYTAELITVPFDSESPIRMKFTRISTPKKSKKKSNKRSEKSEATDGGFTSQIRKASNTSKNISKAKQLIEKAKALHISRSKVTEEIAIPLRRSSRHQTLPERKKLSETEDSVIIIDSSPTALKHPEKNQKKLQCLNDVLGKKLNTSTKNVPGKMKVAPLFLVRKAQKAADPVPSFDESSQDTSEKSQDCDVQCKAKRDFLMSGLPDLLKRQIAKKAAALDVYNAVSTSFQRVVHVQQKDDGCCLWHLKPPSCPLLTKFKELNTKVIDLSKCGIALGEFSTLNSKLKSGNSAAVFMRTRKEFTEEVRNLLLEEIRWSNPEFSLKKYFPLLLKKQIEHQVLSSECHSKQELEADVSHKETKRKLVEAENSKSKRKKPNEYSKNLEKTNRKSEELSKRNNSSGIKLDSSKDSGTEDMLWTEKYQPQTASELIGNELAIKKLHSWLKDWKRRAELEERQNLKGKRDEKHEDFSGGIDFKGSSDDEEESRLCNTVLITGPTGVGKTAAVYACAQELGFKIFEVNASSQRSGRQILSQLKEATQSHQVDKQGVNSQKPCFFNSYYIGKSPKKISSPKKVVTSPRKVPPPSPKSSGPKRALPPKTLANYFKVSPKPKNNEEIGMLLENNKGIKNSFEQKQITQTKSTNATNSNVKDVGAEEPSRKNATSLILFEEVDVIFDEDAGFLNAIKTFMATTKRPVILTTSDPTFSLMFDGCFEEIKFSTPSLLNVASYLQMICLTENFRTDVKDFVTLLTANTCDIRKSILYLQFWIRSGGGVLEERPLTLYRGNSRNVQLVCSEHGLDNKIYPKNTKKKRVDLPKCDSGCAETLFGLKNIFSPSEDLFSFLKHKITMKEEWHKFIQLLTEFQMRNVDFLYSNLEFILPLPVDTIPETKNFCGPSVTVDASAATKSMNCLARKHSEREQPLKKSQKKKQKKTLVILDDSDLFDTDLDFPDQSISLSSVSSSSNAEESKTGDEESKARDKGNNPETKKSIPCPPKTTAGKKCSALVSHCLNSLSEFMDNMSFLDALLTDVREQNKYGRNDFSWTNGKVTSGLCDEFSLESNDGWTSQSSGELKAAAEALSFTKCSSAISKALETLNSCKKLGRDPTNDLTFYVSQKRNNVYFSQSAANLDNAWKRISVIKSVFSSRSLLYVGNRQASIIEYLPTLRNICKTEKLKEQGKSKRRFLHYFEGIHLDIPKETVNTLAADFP
Sequence of D(1A) dopamine receptor (Homo sapiens) (P21728 whole entry, looked up): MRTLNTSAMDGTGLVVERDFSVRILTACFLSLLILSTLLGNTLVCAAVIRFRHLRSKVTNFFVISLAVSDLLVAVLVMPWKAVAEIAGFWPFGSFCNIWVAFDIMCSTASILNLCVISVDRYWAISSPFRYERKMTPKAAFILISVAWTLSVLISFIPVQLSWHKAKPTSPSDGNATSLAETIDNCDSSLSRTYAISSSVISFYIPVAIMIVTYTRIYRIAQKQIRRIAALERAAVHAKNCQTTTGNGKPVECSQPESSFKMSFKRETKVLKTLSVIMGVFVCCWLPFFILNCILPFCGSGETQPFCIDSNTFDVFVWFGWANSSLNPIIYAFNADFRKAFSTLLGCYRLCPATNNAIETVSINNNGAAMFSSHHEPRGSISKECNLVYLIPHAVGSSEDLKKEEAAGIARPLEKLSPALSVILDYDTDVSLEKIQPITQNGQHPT
Sequence of Flap endonuclease 1 (Homo sapiens) (P39748 whole entry, looked up): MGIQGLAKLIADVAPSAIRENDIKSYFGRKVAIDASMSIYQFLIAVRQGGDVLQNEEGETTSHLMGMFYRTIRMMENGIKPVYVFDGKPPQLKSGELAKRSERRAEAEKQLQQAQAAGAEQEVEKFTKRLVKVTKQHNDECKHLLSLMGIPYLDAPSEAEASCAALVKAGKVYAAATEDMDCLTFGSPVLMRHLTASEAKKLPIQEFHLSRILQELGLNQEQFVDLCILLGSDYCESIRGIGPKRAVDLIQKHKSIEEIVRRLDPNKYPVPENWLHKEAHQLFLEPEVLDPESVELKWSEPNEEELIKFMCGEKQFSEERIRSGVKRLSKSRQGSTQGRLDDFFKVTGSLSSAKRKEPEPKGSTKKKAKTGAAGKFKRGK
Sequence of Thioredoxin reductase 1, cytoplasmic (Rattus norvegicus) (O89049 whole entry, looked up): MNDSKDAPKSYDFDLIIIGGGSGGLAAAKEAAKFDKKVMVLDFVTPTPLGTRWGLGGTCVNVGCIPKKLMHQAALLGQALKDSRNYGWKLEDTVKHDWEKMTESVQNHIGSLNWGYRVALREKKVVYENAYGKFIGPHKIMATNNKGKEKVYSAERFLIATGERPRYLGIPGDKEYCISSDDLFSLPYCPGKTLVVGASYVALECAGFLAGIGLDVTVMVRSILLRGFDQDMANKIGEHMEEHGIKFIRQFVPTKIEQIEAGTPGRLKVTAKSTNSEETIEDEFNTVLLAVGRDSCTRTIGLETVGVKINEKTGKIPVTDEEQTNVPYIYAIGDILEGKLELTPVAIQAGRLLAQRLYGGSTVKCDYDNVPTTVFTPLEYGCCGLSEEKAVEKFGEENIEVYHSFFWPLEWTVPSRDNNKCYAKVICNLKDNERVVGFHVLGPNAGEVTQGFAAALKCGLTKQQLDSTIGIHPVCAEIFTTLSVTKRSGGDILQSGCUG
Sequence of Methanococcus maripaludis chaperonin (MmCpn) (Q6LX38 1-543): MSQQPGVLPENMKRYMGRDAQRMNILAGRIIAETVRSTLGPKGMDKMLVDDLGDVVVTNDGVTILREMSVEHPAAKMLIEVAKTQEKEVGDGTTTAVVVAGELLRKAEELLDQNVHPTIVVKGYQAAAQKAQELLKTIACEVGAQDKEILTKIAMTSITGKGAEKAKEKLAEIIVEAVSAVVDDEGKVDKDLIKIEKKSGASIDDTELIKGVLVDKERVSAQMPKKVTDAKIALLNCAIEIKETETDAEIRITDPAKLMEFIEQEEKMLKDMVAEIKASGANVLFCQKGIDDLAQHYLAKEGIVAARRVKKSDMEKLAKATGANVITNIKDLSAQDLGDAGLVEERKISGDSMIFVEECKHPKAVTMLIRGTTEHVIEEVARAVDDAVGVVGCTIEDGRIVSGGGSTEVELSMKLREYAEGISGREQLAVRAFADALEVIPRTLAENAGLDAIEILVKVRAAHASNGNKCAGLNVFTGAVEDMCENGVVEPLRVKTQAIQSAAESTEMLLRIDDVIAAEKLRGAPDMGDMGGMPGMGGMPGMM

Compound | Potency [1] | Potency [2] | outcome [3] | Potency [4] | Potency [5] | Potency [6] | Potency [7] | outcome [8] | outcome [9] | outcome [10] | Potency [11] | Potency [12] | Potency [13] | Potency [14] | activation [15] | Potency [16] | Potency [17] | Potency [18]
OC[C@H]1O[C@@H](n2cnc3cncnc32)[C@H](O)[C@@H]1O | inactive | 3.29 µM (active) | inactive | inactive | inactive | inactive | inactive | inactive | inactive | inactive | inactive | inactive | inactive | inactive | 1.44% (inactive) |  |  | 
Nc1nc2c(nc(Br)n2C2OC3COP(=O)(O)O[C@@H]3C2O)c(=O)[nH]1 (stereo partly specified) |  |  | inactive | inactive | inactive | inactive | inactive | inactive |  |  | inactive | inactive | inactive | inactive |  | inactive |  | 
NC(=O)CNCCC(c1ccccc1)c1ccccc1 |  | inactive | inactive | inactive | inactive | inactive | inactive | inactive | inactive | inactive | inactive |  | inactive | inactive | 1.81% (inactive) | inactive | inactive | 
N=C(N)c1ccc(OCCCCCOc2ccc(C(=N)N)cc2)cc1 (tested in a mixture with another compound) |  |  | inactive | inactive | inactive | inactive | inactive | inactive | inactive | inactive | inactive | inactive | inactive |  | 1.31% (inactive) |  | 0.185 µM (active) | 
C=CCN1CCc2c(cc(O)c(O)c2Br)[C@@H](c2ccccc2)C1 |  | inactive | inactive | inactive | inactive | inactive | 44.7 µM (active) | inactive | inactive | inactive |  | inactive |  | inactive | -5.81% (inactive) | inactive | 1.85 µM (active) | 
CO/N=C(\C(=O)N[C@@H]1C(=O)N2C(C(=O)O)=C(CSc3nc(=O)c(O)nn3C)CSC12)c1csc(N)n1 (stereo partly specified) |  | inactive | inactive |  | inactive | 44.7 µM (active) and inactive |  | inactive | inactive | inactive | inactive | inactive | inactive | inactive | 1.12% (inactive) | inactive | inactive | 3.16 µM (active)
CN(CC[C@@H](Oc1ccc(C(F)(F)F)cc1)c1ccccc1)CC(=O)O |  |  | inactive | inactive | inactive | inactive | inactive | inactive |  |  | inactive | inactive | inactive | inactive |  | inactive |  | 
c1ccc(CN2CCC3(CCCc4ccccc43)CC2)cc1 | inactive |  | inactive | inactive | inactive | inactive | inactive | inactive | inactive | inactive | inactive |  | inactive | inactive | -8.25% (inactive) |  |  | 
CC(C)NCC(O)COc1ccc(CC(N)=O)cc1 (stereo unspecified) |  | inactive | inactive | inactive |  |  | inactive | inactive | inactive | inactive | inactive | inactive | inactive | inactive | 0.875% (inactive) | inactive | inactive | 
CCC1(O)CC2CN(CCc3c([nH]c4ccccc34)[C@@](C(=O)OC)(c3cc4c(cc3OC)N(C)C3[C@]45CCN4CC=C[C@@](CC)([C@@H](OC(C)=O)[C@]3(O)C(=O)OC)[C@H]45)C2)C1 (stereo partly specified) | inactive | 0.522 µM (active) |  |  | inactive | inactive |  | inactive | inactive | inactive | inactive | inactive | inactive |  | -0.125% (inactive) |  | 0.586 µM (active) | 
CCCOC(=O)c1c(-c2ccccc2)nc(CC)c(C(=O)SCC)c1CCC |  | 14.7 µM (active) | inactive | inactive | inactive | inactive | inactive | inactive | inactive | inactive | inactive | 2.91 µM (active) |  | inactive | 1.31% (inactive) | inactive |  | 
CCCC(=O)NCCc1c2n(c3ccc(OC)cc13)CCCc1ccccc1-2 | inactive |  | inactive | inactive | inactive | 28.2 µM (active) | 35.5 µM (active) | inactive | inactive | inactive | inactive | inactive | inactive | inactive |  |  | inactive | 
NC1CONC1=O (stereo unspecified) | inactive |  | inactive | inactive | inactive | inactive | inactive | inactive | inactive | inactive | inactive | inactive | inactive | inactive |  | inactive | inactive | 
CC(C)NC[C@H](O)COc1cccc2ccccc12 | inactive |  | inactive | inactive |  | inactive | inactive | inactive |  |  |  | inactive |  | inactive |  | inactive |  | 
CCN(CC)CCCCCCCCOC(=O)c1cc(OC)c(OC)c(OC)c1 |  | 18.5 µM (active) | inactive | inactive | inactive | inactive | inactive | inactive | inactive | inactive | inactive | inactive | inactive |  | 1.25% (inactive) | inactive |  | 
CCSC(=N)N |  | inactive | inactive | inactive |  | inactive |  | inactive | inactive | inactive | inactive | inactive | inactive |  |  | inactive | inactive | 
